{
  "source": "paper PMC7862700",
  "about": "“An all-to-all approach to the identification of sequence-specific readers for epigenetic DNA modifications on cytosine”",
  "test_in_all_cases": "DAPPL (digital affinity profiling via proximity ligation, sequencing); 10 mM Tris-HCl pH 7.5, 50 mM NaCl, 1 mM DTT, 4% glycerol, room temperature, 30 min; GST-TFs on glutathione beads, 16-mer random dsDNA library, 0.1% formaldehyde crosslink after washing; high values mean tight binding",
  "key": {"FEV": {"biological_target": "T1, FEV (Homo sapiens, UniProt Q99581 1-238)", "T1 sequence": "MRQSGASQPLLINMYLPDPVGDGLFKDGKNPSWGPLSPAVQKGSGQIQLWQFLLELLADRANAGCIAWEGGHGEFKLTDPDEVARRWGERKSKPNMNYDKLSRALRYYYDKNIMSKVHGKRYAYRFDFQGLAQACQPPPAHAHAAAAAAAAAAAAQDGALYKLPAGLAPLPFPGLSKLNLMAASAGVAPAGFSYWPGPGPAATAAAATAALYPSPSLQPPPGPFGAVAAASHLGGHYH", "conditions": "protein: recombinant; tags: N-terminal GST; dsDNA, one strand shown", "summary_of_the_method": "(§1)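 GST fusions of human transcription factors were expressed in yeast and captured with glutathione beads. Once given DNA barcodes and pooled alongside a tag-only sample, they were incubated for 30 min at room temperature with 200 nmole of a random double-stranded 16-mer DNA library in Tris/NaCl/DTT/glycerol buffer, then washed, crosslinked (0.1% formaldehyde), proximity-ligated, PCR-amplified and sequenced on an Illumina NextSeq500. The binding signal of each hexamer is its read frequency for a factor divided by its frequency for the tag-only sample.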"}, "ETV5": {"biological_target": "ETV5 (Homo sapiens, UniProt P41161 1-510)", "sequence (P41161 whole entry)": "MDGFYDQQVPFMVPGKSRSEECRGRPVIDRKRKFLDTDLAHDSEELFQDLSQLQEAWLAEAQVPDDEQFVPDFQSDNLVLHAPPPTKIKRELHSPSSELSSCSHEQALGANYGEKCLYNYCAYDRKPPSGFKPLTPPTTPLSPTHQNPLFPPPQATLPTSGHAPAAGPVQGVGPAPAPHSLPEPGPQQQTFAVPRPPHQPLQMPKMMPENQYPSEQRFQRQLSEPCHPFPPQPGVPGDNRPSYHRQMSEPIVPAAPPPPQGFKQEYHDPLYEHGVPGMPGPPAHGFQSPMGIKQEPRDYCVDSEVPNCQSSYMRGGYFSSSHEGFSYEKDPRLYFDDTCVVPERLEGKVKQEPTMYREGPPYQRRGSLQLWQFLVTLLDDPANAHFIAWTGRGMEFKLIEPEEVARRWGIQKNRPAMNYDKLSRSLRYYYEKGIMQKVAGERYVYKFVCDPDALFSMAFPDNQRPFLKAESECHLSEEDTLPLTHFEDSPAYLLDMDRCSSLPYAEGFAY", "conditions": "protein: recombinant; tags: N-terminal GST; dsDNA, one strand shown", "summary_of_the_method": "as §1"}, "HSF1": {"biological_target": "HSF1 (Homo sapiens, UniProt Q00613 1-529)", "sequence (Q00613 whole entry)": "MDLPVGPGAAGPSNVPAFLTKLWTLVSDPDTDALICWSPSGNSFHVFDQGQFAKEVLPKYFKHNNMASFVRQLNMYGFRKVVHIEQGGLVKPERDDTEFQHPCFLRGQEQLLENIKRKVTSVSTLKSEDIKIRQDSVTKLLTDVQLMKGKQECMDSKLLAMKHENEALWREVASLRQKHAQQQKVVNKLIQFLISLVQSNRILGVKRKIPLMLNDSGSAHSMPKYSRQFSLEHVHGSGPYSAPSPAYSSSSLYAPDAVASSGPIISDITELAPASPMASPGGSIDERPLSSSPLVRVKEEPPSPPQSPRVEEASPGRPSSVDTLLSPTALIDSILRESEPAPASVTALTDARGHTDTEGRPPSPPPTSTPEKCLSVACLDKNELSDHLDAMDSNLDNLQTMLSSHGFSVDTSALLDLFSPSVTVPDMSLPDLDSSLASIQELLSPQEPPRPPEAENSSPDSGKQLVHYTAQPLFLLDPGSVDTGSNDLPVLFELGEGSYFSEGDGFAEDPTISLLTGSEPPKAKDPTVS", "conditions": "protein: recombinant; tags: N-terminal GST; chain copies: 3; dsDNA, one strand shown", "summary_of_the_method": "as §1"}, "SPIC": {"biological_target": "T2, SPIC (Homo sapiens, UniProt Q8N5J4 1-248)", "T2 sequence": "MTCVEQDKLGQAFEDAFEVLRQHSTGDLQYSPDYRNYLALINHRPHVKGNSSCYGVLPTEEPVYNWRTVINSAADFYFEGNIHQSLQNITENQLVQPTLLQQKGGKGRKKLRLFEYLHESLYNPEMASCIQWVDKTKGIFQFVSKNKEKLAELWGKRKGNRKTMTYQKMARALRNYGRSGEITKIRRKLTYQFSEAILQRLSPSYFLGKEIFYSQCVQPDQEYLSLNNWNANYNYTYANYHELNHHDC", "conditions": "protein: recombinant; tags: N-terminal GST; dsDNA, one strand shown", "summary_of_the_method": "as §1"}, "ELF4": {"biological_target": "ELF4 (Homo sapiens, UniProt Q99607 1-663)", "sequence (Q99607 whole entry)": "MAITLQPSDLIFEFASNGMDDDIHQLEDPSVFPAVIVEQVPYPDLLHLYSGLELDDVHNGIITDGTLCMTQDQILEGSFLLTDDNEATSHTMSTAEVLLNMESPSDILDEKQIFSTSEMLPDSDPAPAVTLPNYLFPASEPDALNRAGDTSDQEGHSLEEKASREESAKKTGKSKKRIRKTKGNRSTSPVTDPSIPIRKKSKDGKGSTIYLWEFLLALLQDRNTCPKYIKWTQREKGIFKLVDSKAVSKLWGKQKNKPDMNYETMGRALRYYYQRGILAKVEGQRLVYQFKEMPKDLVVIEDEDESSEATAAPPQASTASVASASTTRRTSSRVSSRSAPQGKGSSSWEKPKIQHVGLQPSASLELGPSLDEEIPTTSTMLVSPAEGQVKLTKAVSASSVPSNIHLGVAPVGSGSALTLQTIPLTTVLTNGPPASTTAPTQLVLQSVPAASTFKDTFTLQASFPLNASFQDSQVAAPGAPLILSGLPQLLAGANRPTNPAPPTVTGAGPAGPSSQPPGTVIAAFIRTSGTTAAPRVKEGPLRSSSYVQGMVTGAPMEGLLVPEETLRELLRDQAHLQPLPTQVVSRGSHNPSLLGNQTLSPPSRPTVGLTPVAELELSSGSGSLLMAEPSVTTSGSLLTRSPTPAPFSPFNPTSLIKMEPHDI", "conditions": "protein: recombinant; tags: N-terminal GST; dsDNA, one strand shown", "summary_of_the_method": "as §1"}, "ELK4": {"biological_target": "T3, ELK4 (Homo sapiens, UniProt P28324-2 1-405)", "T3 sequence": "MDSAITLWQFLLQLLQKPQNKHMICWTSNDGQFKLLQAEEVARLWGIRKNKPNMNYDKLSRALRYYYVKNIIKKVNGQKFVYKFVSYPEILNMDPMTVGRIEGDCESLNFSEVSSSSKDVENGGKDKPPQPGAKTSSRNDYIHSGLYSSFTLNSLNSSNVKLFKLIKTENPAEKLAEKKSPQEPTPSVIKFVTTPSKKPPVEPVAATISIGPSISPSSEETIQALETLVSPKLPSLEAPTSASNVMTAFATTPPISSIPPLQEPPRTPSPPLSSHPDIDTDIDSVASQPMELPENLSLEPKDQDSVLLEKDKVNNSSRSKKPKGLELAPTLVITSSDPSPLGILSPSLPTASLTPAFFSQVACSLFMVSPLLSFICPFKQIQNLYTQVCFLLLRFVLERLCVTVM", "conditions": "protein: recombinant; tags: N-terminal GST; dsDNA, one strand shown", "summary_of_the_method": "as §1"}, "ETV2": {"biological_target": "T4, ETV2 (Homo sapiens, UniProt O00321 1-342)", "T4 sequence": "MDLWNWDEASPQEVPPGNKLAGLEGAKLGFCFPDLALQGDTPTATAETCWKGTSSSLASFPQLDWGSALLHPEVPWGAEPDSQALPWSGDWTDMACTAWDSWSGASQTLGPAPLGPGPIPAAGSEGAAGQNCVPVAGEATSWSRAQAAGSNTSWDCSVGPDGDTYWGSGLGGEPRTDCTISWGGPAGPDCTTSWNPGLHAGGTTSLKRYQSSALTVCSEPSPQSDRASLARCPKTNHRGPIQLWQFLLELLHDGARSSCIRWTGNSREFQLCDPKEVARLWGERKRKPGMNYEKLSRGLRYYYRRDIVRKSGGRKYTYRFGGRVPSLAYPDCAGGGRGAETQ", "conditions": "protein: recombinant; tags: N-terminal GST; dsDNA, one strand shown", "summary_of_the_method": "as §1"}, "ELF3": {"biological_target": "T5, ELF3 (Homo sapiens, UniProt P78545 1-371)", "T5 sequence": "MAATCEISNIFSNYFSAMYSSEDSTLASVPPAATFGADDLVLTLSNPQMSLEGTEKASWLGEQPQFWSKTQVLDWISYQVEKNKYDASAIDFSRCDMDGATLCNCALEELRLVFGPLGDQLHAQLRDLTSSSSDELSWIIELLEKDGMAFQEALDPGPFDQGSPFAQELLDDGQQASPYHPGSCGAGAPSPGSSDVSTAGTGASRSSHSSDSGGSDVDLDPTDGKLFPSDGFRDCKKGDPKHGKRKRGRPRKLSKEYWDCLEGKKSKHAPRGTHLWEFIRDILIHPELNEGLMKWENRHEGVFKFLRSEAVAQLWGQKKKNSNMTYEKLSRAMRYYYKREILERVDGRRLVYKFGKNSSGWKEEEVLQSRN", "conditions": "protein: recombinant; tags: N-terminal GST; dsDNA, one strand shown", "summary_of_the_method": "as §1"}, "CRX": {"biological_target": "CRX (Homo sapiens, UniProt O43186 1-299)", "sequence (O43186 whole entry)": "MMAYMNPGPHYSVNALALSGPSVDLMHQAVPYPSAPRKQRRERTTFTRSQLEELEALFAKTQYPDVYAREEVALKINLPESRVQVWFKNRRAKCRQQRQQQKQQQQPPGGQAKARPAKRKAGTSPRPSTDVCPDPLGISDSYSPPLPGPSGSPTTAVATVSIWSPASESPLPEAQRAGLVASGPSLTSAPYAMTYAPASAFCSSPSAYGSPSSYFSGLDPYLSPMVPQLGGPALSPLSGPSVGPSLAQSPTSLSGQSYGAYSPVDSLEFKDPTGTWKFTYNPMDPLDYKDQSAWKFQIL", "conditions": "protein: recombinant; tags: N-terminal GST; dsDNA, one strand shown", "summary_of_the_method": "as §1"}, "ETV1": {"biological_target": "ETV1 (Homo sapiens, UniProt P50549 1-477)", "sequence (P50549 whole entry)": "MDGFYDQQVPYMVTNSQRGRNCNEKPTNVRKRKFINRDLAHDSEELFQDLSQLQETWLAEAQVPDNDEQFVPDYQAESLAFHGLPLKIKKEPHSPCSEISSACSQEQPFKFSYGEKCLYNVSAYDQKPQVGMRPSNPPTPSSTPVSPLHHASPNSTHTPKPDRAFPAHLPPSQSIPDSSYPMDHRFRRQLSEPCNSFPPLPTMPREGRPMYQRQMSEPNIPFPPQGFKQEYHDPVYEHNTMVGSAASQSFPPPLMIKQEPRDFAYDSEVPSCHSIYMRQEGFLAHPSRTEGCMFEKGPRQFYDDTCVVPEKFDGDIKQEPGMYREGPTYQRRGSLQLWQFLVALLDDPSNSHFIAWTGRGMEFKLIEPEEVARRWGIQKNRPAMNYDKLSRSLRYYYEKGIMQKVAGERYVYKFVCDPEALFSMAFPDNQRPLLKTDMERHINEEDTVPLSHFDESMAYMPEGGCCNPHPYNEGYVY", "conditions": "protein: recombinant; tags: N-terminal GST; dsDNA, one strand shown", "summary_of_the_method": "as §1"}},
  "data": [
    {"sequence": "TCCGGA", "values": [
      {"measurement": "binding signal", "setting": "FEV", "value": "3.95 fold enrichment (6-mer frequency, TF over GST control)"},
      {"measurement": "binding signal", "setting": "ETV5", "value": "2.83 fold enrichment (6-mer frequency, TF over GST control)"},
      {"measurement": "binding signal", "setting": "HSF1", "value": "1.58 fold enrichment (6-mer frequency, TF over GST control)"},
      {"measurement": "binding signal", "setting": "SPIC", "value": "2.3 fold enrichment (6-mer frequency, TF over GST control)"},
      {"measurement": "binding signal", "setting": "ELF4", "value": "2.27 fold enrichment (6-mer frequency, TF over GST control)"},
      {"measurement": "binding signal", "setting": "ELK4", "value": "1.94 fold enrichment (6-mer frequency, TF over GST control)"},
      {"measurement": "binding signal", "setting": "ETV2", "value": "2.27 fold enrichment (6-mer frequency, TF over GST control)"},
      {"measurement": "binding signal", "setting": "ELF3", "value": "2.23 fold enrichment (6-mer frequency, TF over GST control)"},
      {"measurement": "binding signal", "setting": "CRX", "value": "1.14 fold enrichment (6-mer frequency, TF over GST control)"},
      {"measurement": "binding signal", "setting": "ETV1", "value": "2.75 fold enrichment (6-mer frequency, TF over GST control)"}
    ]}
  ]
}
